Among the data in PubChem BioAssay (Tox21) are Potency and outcome values, retold here.

The structures appear in SMILES notation. Records with an inconclusive call do not appear. Entries that show only a call come without a potency. Some compounds were tested as several samples or in several runs, with calls that do not always agree. Activity calls are given as the source filed them. Calls follow the shape of the dose curve; as a rule, active = well fitted curve in the direction sought with a large enough effect in the repeat runs; inconclusive = weak or mixed curves; inactive = no such curve, though single readings can be large; an effect the other way counts as inactive or inconclusive.

The first experiment is described as follows: Caspase-3/7 induction in CHO-K1 cells by small molecules, qHTS cell viability counter screen (AID 1346979). Also: nearly all actives have a fitted effect of over 35% in size. Also: potency is read from the fitted curve at half-maximal effect. The settings on record: CellTiter-Fluor fluorescence, 17 h; series mostly up to 92.4 µM. The method, boiled down: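 CHO-K1 wt, 1,500 cells/well; 5hr pre-incubation 37C/5% CO2; compound pin transfer (DMSO); 16hr exposure; CellTiter-Fluor added, 1hr, fluorescence read.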
(Quantitative high-throughput screening tests each substance at several concentrations.)
Consider `CN(C)CCC(c1ccccc1)c1ccccn1` (stereo not given), for which the Potency entry is “inactive”.
On the same count and under the same terms, the result for `O=c1[nH]c(=O)n([C@H]2C[C@H](O)[C@@H](CO)O2)cc1Br` reads “inactive”.
Consider `OCCOCCOCCO`, for which the Potency entry is “inactive”.
The same measure, in the same setting: to `CC(=O)OCC(=O)[C@@]12N=C(C)O[C@@H]1C[C@H]1[C@@H]3CCC4=CC(=O)C=C[C@]4(C)[C@H]3[C@@H](O)C[C@@]12C` belongs “inactive”; to `O=C(O)c1ccc2c(c1)C(=O)OC2=O`, “inactive”.
On the same count and under the same terms, to `OC[C@H]1O[C@@](CO)(O[C@H]2O[C@H](CO)[C@@H](O)[C@H](O)[C@H]2O)[C@@H](O)[C@@H]1O` belongs “inactive”; to `Cc1ccc(N(C)C)cc1`, “inactive”; to `O=C(OCCOCCOC(=O)c1ccccc1)c1ccccc1`, “inactive”.
With `O=C(Oc1ccccc1)c1ccccc1`, the Potency result was “inactive”.
On the same count and under the same terms, to `CC(C)(N)CO` belongs “inactive”; to `OCc1cccnc1`, “inactive”.
On the same count and under the same terms, to `CCCC(C)=O` belongs “inactive”; to `CCCCC(CC)COC(=O)CCCCC(=O)OCC(CC)CCCC` (stereo not given), “inactive”.
As for `CCCCCC/C(C=O)=C\c1ccccc1`, the Potency result is “inactive”.
With `Cc1ccc(S(N)(=O)=O)cc1`, the Potency result was “inactive”.
As to `FC(F)(F)c1ccc(Cl)c(Cl)c1`, the Potency entry is “inactive”.
Regarding `C[Si](O[Si](C)(C)C)O[Si](C)(C)C`, the Potency result was “inactive”.
On the same count and under the same terms, the result for `CCCCC(CC)COC(=O)CS` (stereo not given) reads “inactive”.
Same read-out and setting: the result for `COS(C)(=O)=O` reads “inactive”; that for `CC(c1cc2ccccc2s1)N(O)C(N)=O` (stereo not given), “inactive”.
Take `Cc1cc(C)c(C)cc1C`: the Potency result was “inactive”.
On the same count and under the same terms, the result for `CCCCOC(=O)COc1ccc(Cl)cc1Cl` reads “inactive”; that for `Oc1cccc2ccccc12`, “inactive”; that for `CC1CCC2CC1C2(C)C` (stereo not given), “inactive”.
On the same count and under the same terms, to `CCCCCOC(C)=O` belongs “inactive”; to `CCCCCC(N)=O`, “inactive”; to `C=CCOC(=O)c1ccccc1C(=O)OCC=C`, “inactive”.
In the case of `OCC(CO)(CBr)CBr`, the Potency entry is “inactive”.
With `O=c1[nH]c(=O)n([C@H]2CCCO2)cc1F`, the Potency entry was “inactive”.
On the same count and under the same terms, the result for `CCCCN(CCCC)CCCC` reads “inactive”; that for `C=CCNC(N)=S`, “inactive”.
Same read-out and setting: to `COc1cc(Cc2cnc(N)nc2N)cc(OC)c1OC` belongs “inactive”; to `O=C1CCC(N2C(=O)c3ccccc3C2=O)C(=O)N1` (stereo not given), “inactive”; to `C=C(C)C(=O)OCCOCCOCCOC(=O)C(=C)C`, “inactive”.
Same read-out and setting: the result for `CCC(O)OCCCOC` (stereo not given) reads 5.59 µM (active) and inactive.
`CN(C)CCCN`: the Potency result was “inactive”.
Still for that read-out and setting: the result for `CCc1cccc(C)c1N` reads “inactive”.

The next experiment in a line: Caspase-3/7 induction in CHO-K1 cells by small molecules, qHTS assay (AID 1346980). Also: nearly all actives have a fitted effect of over 15% in size. As to conditions: CHO-K1 caspase-3/7 induction, Caspase-Glo luminescence, 17 h; series mostly up to 92.4 µM. The method, boiled down:
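Wild-type cells were seeded at 1,500 per well and settled 5 hr at 37 C, 5% CO2, then exposed to DMSO-dissolved compounds for 17 hr. Caspase-Glo 3/7 reagent was added, and luminescence was read after 30min at room temperature.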
`CN(C)CCC(c1ccccc1)c1ccccn1` (stereo not given): the compound was classed as inactive.
Still for that read-out and setting: the result for `O=c1[nH]c(=O)n([C@H]2C[C@H](O)[C@@H](CO)O2)cc1Br` reads “inactive”.
Still for that read-out and setting: the result for `OCCOCCOCCO` reads “inactive”; that for `CC(=O)OCC(=O)[C@@]12N=C(C)O[C@@H]1C[C@H]1[C@@H]3CCC4=CC(=O)C=C[C@]4(C)[C@H]3[C@@H](O)C[C@@]12C`, “inactive”; that for `O=C(O)c1ccc2c(c1)C(=O)OC2=O`, “inactive”.
On the same count and under the same terms, to `OC[C@H]1O[C@@](CO)(O[C@H]2O[C@H](CO)[C@@H](O)[C@H](O)[C@H]2O)[C@@H](O)[C@@H]1O` belongs “inactive”; to `Cc1ccc(N(C)C)cc1`, “inactive”; to `O=C(OCCOCCOC(=O)c1ccccc1)c1ccccc1`, “inactive”.
On to `O=C(Oc1ccccc1)c1ccccc1`, for which the call was inactive.
Regarding `CC(C)(N)CO`, the result was inactive.
On the same count and under the same terms, to `OCc1cccnc1` belongs “inactive”; to `CCCC(C)=O`, “inactive”; to `CCCCC(CC)COC(=O)CCCCC(=O)OCC(CC)CCCC` (stereo not given), “inactive”.
On to `CCCCCC/C(C=O)=C\c1ccccc1`, for which the result was inactive.
Same read-out and setting: the result for `Cc1ccc(S(N)(=O)=O)cc1` reads “inactive”.
Still for that read-out and setting: to `FC(F)(F)c1ccc(Cl)c(Cl)c1` belongs “inactive”; to `C[Si](O[Si](C)(C)C)O[Si](C)(C)C`, “inactive”.
On the same count and under the same terms, the result for `C=C(C)C(=O)Nc1ccc(Cl)c(Cl)c1` reads “inactive”.
With `CCCCC(CC)COC(=O)CS` (stereo not given), the call was inactive.
The same measure, in the same setting: to `COS(C)(=O)=O` belongs “inactive”; to `CC(c1cc2ccccc2s1)N(O)C(N)=O` (stereo not given), “inactive”; to `Cc1cc(C)c(C)cc1C`, “inactive”.
Still for that read-out and setting: to `CCCCOC(=O)COc1ccc(Cl)cc1Cl` belongs “inactive”; to `Oc1cccc2ccccc12`, “inactive”; to `CC1CCC2CC1C2(C)C` (stereo not given), “inactive”.
On to `CCCCCOC(C)=O`, for which the result was inactive.
`CCCCCC(N)=O`: the result was inactive.
As to `C=CCOC(=O)c1ccccc1C(=O)OCC=C`, the compound was classed as inactive.
Still for that read-out and setting: to `OCC(CO)(CBr)CBr` belongs “inactive”.
Same read-out and setting: the result for `O=c1[nH]c(=O)n([C@H]2CCCO2)cc1F` reads “inactive”; that for `CCCCN(CCCC)CCCC`, “inactive”.
The same measure, in the same setting: the result for `C=CCNC(N)=S` reads “inactive”; that for `COc1cc(Cc2cnc(N)nc2N)cc(OC)c1OC`, “inactive”; that for `O=C1CCC(N2C(=O)c3ccccc3C2=O)C(=O)N1` (stereo not given), “inactive”.
Consider `C=C(C)C(=O)OCCOCCOCCOC(=O)C(=C)C`, for which the compound was called inactive.
Still for that read-out and setting: to `CCC(O)OCCCOC` (stereo not given) belongs “inactive”; to `CN(C)CCCN`, “inactive”; to `CCc1cccc(C)c1N`, “inactive”.
